PubChem BioAssay (NCI)
About 79,000 compounds went through this panel and 15% of them were active in at least one assay; those are over-represented in the sample as a whole. Rule as the data show it: active = growth inhibition above about 70%; inactive = the rest.

Assays:
[1] = NCI Yeast Anticancer Drug Screen. Data for the rad50 strain (AID 155);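 also: 0% = growth of vehicle-only cultures of the same strain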; details: S. cerevisiae rad50 strain growth inhibition; at 50.0 µM; hits give high values
How it was run: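 Yeast carrying a defined DNA repair defect were exposed to test compounds, and growth was compared with vehicle-treated controls to give percent inhibition.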

[2] = NCI Yeast Anticancer Drug Screen. Data for the mec2-1 strain (AID 157); details: S. cerevisiae mec2-1 strain, at 50.0 µM, hits give high values
How it was run: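 Yeast mec2-1 mutant treated with compound. Readout: growth inhibition vs vehicle controls.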

[3] = NCI Yeast Anticancer Drug Screen. Data for the sgs1 mgt1 strain (AID 161);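 also: 0% = growth of cultures given vehicle only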; details: S. cerevisiae sgs1 mgt1 strain, at 50.0 µM, hits give high values
How it was run: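 Read-out: growth inhibition vs vehicle controls. Cells: mutant yeast strain deficient in DNA damage repair.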

[4] = NCI Yeast Anticancer Drug Screen. Data for the cln2 rad14 strain (AID 165);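 also: 0% = growth equal to vehicle treated cultures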; details: S. cerevisiae cln2 rad14 strain, at 50.0 µM, hits give high values
How it was run: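 cln2 rad14 yeast strain; compound exposure; growth inhibition read vs vehicle controls.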

[5] = NCI Yeast Anticancer Drug Screen. Data for the bub3 strain (AID 167); details: S. cerevisiae bub3 mutant strain, at 50.0 µM, hits give high values
How it was run: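 Compounds were applied to a genetically altered yeast strain carrying a cell-cycle control defect. Growth inhibition was scored against vehicle-treated controls.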

[6] = NCI Yeast Anticancer Drug Screen. Data for the mlh1 rad18 strain (AID 175); details: S. cerevisiae mlh1 rad18 strain growth inhibition; at 50.0 µM; hits give high values
How it was run: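 Yeast w/ defined DNA-repair lesions; compound exposure; growth vs vehicle controls → % inhibition.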

Measured: growth inhibition

Cc1ccc2c3c1CCCN3CCC2
inactive: [1] 3.45% | [2] -3.85% | [3] 15.6% | [4] 61.9% | [5] -0.55% | [6] 8.95%

COc1ccc(C(C#N)NNC(=O)c2ccccc2O)cc1OC (stereo not given)
inactive: [1] 14.9% | [2] 0.85% | [3] 6.6% | [4] 4.2% | [5] 35.2% | [6] -18.9%

COc1ccccc1Oc1ccccc1
inactive: [1] -20.7% | [2] -61.3% | [3] -8.6% | [4] 13.6% | [5] -34% | [6] 20.8%

CCC(=O)c1cc2c(cc1O)CC(C(=O)CC)c1ccccc1-2 (stereo not given)
inactive: [1] 13.3% | [2] 6.55% | [3] 17% | [4] -2.55% | [5] 11.2% | [6] 12.4%

O=Cc1cc(C(=O)c2ccccn2)c2cc(Cl)cc(Cl)c2n1
inactive: [1] 8.05% | [2] 5.9% | [3] 5.8% | [4] -13.8% | [5] -4.3% | [6] 11.6%

O=c1[nH]c(=O)c2[nH]cnc2[nH]1
inactive: [1] 8.05% | [2] -6% | [3] 5.9% | [4] 2.55% | [5] 9.9% | [6] 9.75%

C=CCNC(=S)Nc1ccc(OC(=O)NC2CCCCC2)cc1
inactive: [1] 6.4% | [2] 23.6% | [3] 15.1% | [4] -7.85% | [5] -2.4% | [6] 31.9%

CCSc1ccc2c3c(cccc13)C(=O)N(CCc1ccccn1)C2=O
inactive: [1] -0.6% | [2] -14.1% | [3] 11.8% | [4] 2.25% | [5] 6.2% | [6] 2.8%

CCCCSc1nc2c(=O)n(C)c(=O)n(C)c2n1C
inactive: [1] 2.1% | [2] 1.15% | [3] 10.8% | [4] -5.7% | [5] -12.7% | [6] 6.95%

O=C(C(=O)c1ccco1)c1ccco1
inactive: [1] 64.1% | [2] -0.45% | [3] 34.1% | [4] -24.6% | [5] 21.1% | [6] 35%

CCCCC(CCCC)(C(=O)NC)c1ccccc1
inactive: [1] 3.85% | [2] 6.65% | [3] -4.5% | [4] -14.2% | [5] 17.1% | [6] -23.5%

NC(=O)c1ccc(=S)[nH]c1
inactive: [1] -8% | [2] -12.7% | [3] -7.55% | [4] -27.1% | [5] -6.1% | [6] 14.7%

CCOC(=O)c1cc(N)c(C(=O)OCC)cc1N
inactive: [1] 4.15% | [2] -16.5% | [3] -1.3% | [4] 3.6% | [5] 8.65% | [6] 10.3%

Cc1c([N+](=O)[O-])ccc2c(NCCCN(C)C)ccnc12
inactive: [1] -2.5% | [2] -5.65% | [3] -5.35% | [4] -6.4% | [5] -14.3% | [6] -36.4%

CCC1(C)OC(C)CC(C)(C)O1 (stereo not given)
inactive: [1] 0.65% | [2] -22.9% | [3] -25.4% | [4] -0.25% | [5] -12.6% | [6] 0%

COc1cccc(Br)c1OC
inactive: [1] -5.4% | [2] 1.2% | [3] 20.8% | [4] 38.6% | [5] 31.9% | [6] -3.1%

Cc1cc2c(=O)cc(-c3ccc(F)cc3)oc2c(C(=O)O)c1C
inactive: [1] -19.1% | [2] -1.1% | [3] -5.6% | [4] 17.4% | [5] -4.4% | [6] 33.3%

CC(C)CCC(=O)OCC(=O)c1ccc(-c2ccccc2)cc1
inactive: [1] 8.55% | [2] -13.1% | [3] 7.25% | [4] -1.45% | [5] 23.9% | [6] 9.1%

COc1ccc(CC2c3cc(OC)c(OC)cc3CCN2C(=O)c2ccccc2)cc1OC (stereo not given)
inactive: [1] 10% | [2] -18.9% | [3] 9.5% | [4] 16.3% | [5] 10.7% | [6] 1.45%

O=NN(CCCl)C(=O)/N=N/C(=O)N(CCCl)N=O
inactive: [1] 6.25% | [2] -38.9% | [3] -20.4% | [4] 15.2% | [5] -3.85% | [6] 20%
